Assay results taken from PubChem BioAssay (EPA / NIEHS).
Values joined by “and” are separate entries in the source; they are usually repeats but may differ in a detail not shown here. Equal entries are not always repeated. Some structures have more than one record in an assay (separate samples or runs), and their calls can disagree. Active and inactive are the calls of the source. The calls were made as follows: active = hit-call score of the fitted dose curve at least 0.9, where 1 is the maximum; inactive = score below 0.9.

Assays:
[1] = read-out: Urokinase-type plasminogen activator receptor (uPAR), PLAUR (gene 5329); assay: BSK_4H_uPAR: BioMAP Diversity Plus: 4H Assay for Urokinase-type plasminogen activator receptor (uPAR) Biomarker Activity (AID 2283030); details: primary human endothelial cells (HUVEC); actives raise or lower the signal
Summary of the method: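 uPAR level read by ELISA on HUVEC cultures (BioMAP 4H) 24 h post-dosing, analyzed for gain or loss relative to DMSO. Parallel SRB staining assessed overt cytotoxicity.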

[2] = read-out: Vascular endothelial growth factor receptor 2 (Homo sapiens) (UniProt P35968); assay: BSK_4H_VEGFRII: BioMAP Diversity Plus: 4H Assay for Vascular endothelial growth factor receptor 2 (VEGFR2) Biomarker Activity (AID 2283031); details: primary human endothelial cells (HUVEC); actives raise or lower the signal;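 as to AC50: cell-surface VEGFR2 protein level quantified by ELISA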
Summary of the method: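 Measured by ELISA after 24 h of compound treatment: VEGFR2 on primary human umbilical vein endothelial cells, fitted in both directions relative to DMSO. Parallel cultures received SRB staining (560 nm) for overt cytotoxicity.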

[3] = read-out: Human Leukocyte Antigen - DR isotype (HLADR), HLA-DRA (gene 3122); assay: BSK_BE3C_HLADR: BioMAP Diversity Plus: BE3C Assay for Human Leukocyte Antigen - DR isotype (HLADR) Biomarker Activity (AID 2283032); details: primary human bronchial epithelial cells; actives raise or lower the signal
Summary of the method: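 Signal came from an ELISA for HLA-DR in human bronchial epithelial primary cells harvested 24 h after treatment; gain- and loss-of-signal fitting used DMSO controls as reference.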

[4] = read-out: Vascular cell adhesion molecule 1 (VCAM1), VCAM1 (gene 7412); assay: BSK_4H_VCAM1: BioMAP Diversity Plus: 4H Assay for Vascular cell adhesion molecule 1 (VCAM1) Biomarker Activity (AID 2283033); details: primary human endothelial cells (HUVEC); actives raise or lower the signal
Summary of the method: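 Endpoint derived from bidirectional fitting against DMSO controls of VCAM-1 ELISA signal in umbilical vein endothelial cells sampled at 24 h following treatment.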

[5] = read-out: Interferon-gamma inducible Protein 10 (IP10), CXCL10 (gene 3627); assay: BSK_BE3C_IP10: BioMAP Diversity Plus: BE3C Assay for Interferon-gamma inducible Protein 10 (IP10) Biomarker Activity (AID 2283034); details: primary human bronchial epithelial cells; actives raise or lower the signal
Summary of the method: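 Using primary human bronchial epithelial cultures, the assay captures IP-10 by ELISA one day (24 h) after exposure. Parallel SRB staining of total protein flags overt cytotoxicity. Fits run bidirectionally relative to DMSO.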

[6] = read-out: Monokine induced gamma interferon (MIG), CXCL9 (gene 4283); assay: BSK_BE3C_MIG: BioMAP Diversity Plus: BE3C Assay for Monokine induced gamma interferon (MIG) Biomarker Activity (AID 2283035); details: primary human bronchial epithelial cells; actives raise or lower the signal
Summary of the method: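 MIG level was determined by ELISA after 24 h chemical treatment of primary human bronchial epithelial cells. Values were fitted bidirectionally with DMSO as the negative control and activity baseline.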

[7] = read-out: Transforming growth factor beta 1 (TGFb1), TGFB1 (gene 7040); assay: BSK_BE3C_TGFb1: BioMAP Diversity Plus: BE3C Assay for Transforming growth factor beta 1 (TGFb1) Biomarker Activity (AID 2283036); details: primary human bronchial epithelial cells; actives raise or lower the signal
Summary of the method: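 In this human primary bronchial epithelial system, an ELISA quantified TGF-b1 one day after dosing. Endpoint changes in either direction were fitted relative to DMSO.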

[8] = read-out: Plasminogen activator inhibitor-1 (PAI1), SERPINE1 (gene 5054); assay: BSK_BE3C_PAI1: BioMAP Diversity Plus: BE3C Assay for Plasminogen activator inhibitor-1 (PAI1) Biomarker Activity (AID 2283037); details: primary human bronchial epithelial cells; actives raise or lower the signal
Summary of the method: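 PAI-1 biomarker levels in treated human bronchial epithelial cells are determined by ELISA at 24 h. Both increases and decreases relative to DMSO are fitted.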

[9] = read-out: urokinase plasminogen activator (uPA), PLAU (gene 5328); assay: BSK_BE3C_uPA: BioMAP Diversity Plus: BE3C Assay for urokinase plasminogen activator (uPA) Biomarker Activity (AID 2283038); details: primary human bronchial epithelial cells; actives raise or lower the signal
Summary of the method: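 ELISA for uPA on human primary bronchial epithelial cultures 24 h post-treatment, gain or loss against DMSO. Parallel SRB staining (0.1% after 10% TCA fixation, 560 nm) assessed overt cytotoxicity.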

[10] = read-out: Urokinase-type plasminogen activator receptor (uPAR), PLAUR (gene 5329); assay: BSK_BE3C_uPAR: BioMAP Diversity Plus: BE3C Assay for Urokinase-type plasminogen activator receptor (uPAR) Biomarker Activity (AID 2283039); details: primary human bronchial epithelial cells; actives raise or lower the signal
Summary of the method: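 A uPAR ELISA serves as the readout, taken 24 h after treating primary human bronchial epithelial cells. Responses in either direction are fitted against DMSO, which defines baseline activity.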

[11] = read-out: Interleukin-6 (IL6), IL6 (gene 3569); assay: BSK_CASM3C_IL6: BioMAP Diversity Plus: CASM3C Assay for Interleukin-6 (IL6) Biomarker Activity for (AID 2283040); details: primary human coronary artery smooth muscle cells; actives raise or lower the signal
[12] = read-out: Tissue plasminogen activator (tPA), PLAT (gene 5327); assay: BSK_BE3C_tPA: BioMAP Diversity Plus: BE3C Assay for Tissue plasminogen activator (tPA) Biomarker Activity (AID 2283041); details: primary human bronchial epithelial cells; actives raise or lower the signal
Summary of the method: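 Bidirectional curve fitting relative to DMSO defined activity, with tPA detected by ELISA in chemically treated human bronchial epithelial primary cells at 24 hours.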

[13] = read-out: Interleukin-8 (IL8), CXCL8 (gene 3576); assay: BSK_CASM3C_IL8: BioMAP Diversity Plus: CASM3C Assay for Interleukin-8 (IL8) Biomarker Activity (AID 2283042); details: primary human coronary artery smooth muscle cells; actives raise or lower the signal;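 also: IL-8 protein level quantified by ELISA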
[14] = read-out: Human Leukocyte Antigen - DR isotype (HLADR), HLA-DRA (gene 3122); assay: BSK_CASM3C_HLADR: BioMAP Diversity Plus: CASM3C Assay for Human Leukocyte Antigen - DR isotype (HLADR) Biomarker Activity (AID 2283043); details: primary human coronary artery smooth muscle cells; actives raise or lower the signal;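 also: cell-surface HLA-DR protein level quantified by ELISA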
[15] = read-out: Macrophage colony-stimulating factor (MCSF), CSF1 (gene 1435); assay: BSK_CASM3C_MCSF: BioMAP Diversity Plus: CASM3C Assay for Macrophage colony-stimulating factor (MCSF) Biomarker Activity (AID 2283044); details: primary human coronary artery smooth muscle cells; actives raise or lower the signal;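 also: M-CSF protein amount quantified by ELISA after 24 h exposure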
[16] = read-out: Low-density lipoprotein receptor (LDLR), LDLR (gene 3949); assay: BSK_CASM3C_LDLR: BioMAP Diversity Plus: CASM3C Assay for Low-density lipoprotein receptor (LDLR) Biomarker Activity (AID 2283045); details: primary human coronary artery smooth muscle cells; actives raise or lower the signal;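 also: LDLR protein level on the cell surface quantified by ELISA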
[17] = read-out: Monocyte Chemoattractant Protein-1 (MCP1), CCL2 (gene 6347); assay: BSK_CASM3C_MCP1: BioMAP Diversity Plus: CASM3C Assay for Monocyte Chemoattractant Protein-1 (MCP1) Biomarker Activity (AID 2283046); details: primary human coronary artery smooth muscle cells; actives raise or lower the signal;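 also: MCP-1 level quantified by ELISA 24 h after dosing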
[18] = BSK_CASM3C_Proliferation: Cell Proliferation Assessment in the BioMAP Diversity Plus: CASM3C Assay (AID 2283047); details: primary human coronary artery smooth muscle cells;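 also: sulforhodamine B total protein stain as relative cell number at 560 nm; sub-confluent cells exposed 48 h before staining; fitted both ways against DMSO so gain or loss of cell number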
[19] = read-out: Monokine induced gamma interferon (MIG), CXCL9 (gene 4283); assay: BSK_CASM3C_MIG: BioMAP Diversity Plus: CASM3C Assay for Monokine induced gamma interferon (MIG) Biomarker Activity (AID 2283048); details: primary human coronary artery smooth muscle cells; actives raise or lower the signal;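 also: MIG protein level measured by ELISA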
[20] = read-out: serum amyloid A (SAA), SAA1 (gene 6288); assay: BSK_CASM3C_SAA: BioMAP Diversity Plus: CASM3C Assay for serum amyloid A (SAA) Biomarker Activity (AID 2283049); details: primary human coronary artery smooth muscle cells; actives raise or lower the signal;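 also: SAA protein level quantified by ELISA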

Measured: AC50

C=C(C)[C@H]1Cc2c(ccc3c2O[C@@H]2COc4cc(OC)c(OC)cc4[C@@H]2C3=O)O1
active: [1] 4.41 µM | [2] 3.97 µM | [3] 6.33 µM | [4] 8.68 µM | [5] 20 µM | [18] 3.97 µM
inactive: all other assays above

CCCCOC(=O)c1ccccc1C(=O)O
inactive: all assays above

CSc1nnc(C(C)(C)C)c(=O)n1N
active: [5] 7.16 µM | [16] 4.43 µM
inactive: all other assays above

CN(C)[C@@H]1C(=O)C(C(N)=O)=C(O)[C@@]2(O)C(=O)C3=C(O)c4c(O)cccc4[C@@](C)(O)[C@H]3[C@H](O)[C@@H]12
inactive: [1] | [2] | [3] | [4] | [5] | [6] | [7] | [8] | [9] | [11] | [12] | [13] | [14] | [15] | [16] | [17] | [19] | [20]
active: [8] 3.97 µM | [18] 28.7 µM and 11 µM

CC1=NNC(=O)N(/N=C/c2cccnc2)C1
inactive: all assays above

O=[N+]([O-])c1cc(C(F)(F)F)c(Cl)c([N+](=O)[O-])c1Nc1ncc(C(F)(F)F)cc1Cl
inactive: [2] | [11] | [16]
active: [1] 1.4 µM and 2.25 µM | [2] 1.2 µM | [3] 1.52 µM and 3.78 µM | [4] 1 µM and 2.33 µM | [5] 1.23 µM and 4.77 µM | [6] 4.03 µM and 7.17 µM | [7] 2.51 µM and 9.94 µM | [8] 7.78 µM and 8.98 µM | [9] 2.19 µM and 1.62 µM | [10] 7.71 µM and 8.37 µM | [11] 3.6 µM | [12] 20 µM | [13] 4.49 µM and 10.8 µM | [14] 2.16 µM and 10 µM | [15] 1.72 µM and 6.05 µM | [17] 4.23 µM and 9.83 µM | [18] 2.28 µM and 1.22 µM | [19] 3.98 µM and 8.05 µM | [20] 3.5 µM and 6.78 µM
